Reference: PMC12136788
Over roughly 5,800 sequences, “enrichment r” has its median near 0.68; the highest 2% begin near 11. Only a sample is shown.

T1: UNK ZnF1-6 (called full-length) (human, UniProt Q9C0B0 30-357)
T1 sequence: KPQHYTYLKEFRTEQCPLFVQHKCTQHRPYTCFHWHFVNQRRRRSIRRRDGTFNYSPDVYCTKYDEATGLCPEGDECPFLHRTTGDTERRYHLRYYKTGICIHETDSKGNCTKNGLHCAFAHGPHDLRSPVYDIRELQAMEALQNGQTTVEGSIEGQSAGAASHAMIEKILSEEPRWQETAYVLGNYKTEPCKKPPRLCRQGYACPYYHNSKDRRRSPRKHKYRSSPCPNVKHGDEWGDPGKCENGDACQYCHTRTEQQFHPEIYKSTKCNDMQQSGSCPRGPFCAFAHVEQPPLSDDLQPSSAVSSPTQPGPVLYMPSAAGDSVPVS

B1: chr14:88572724:88572825:+|CDS|ENSG00000100722|unk|FALSE|unique (ssRNA)
RNA: GGGAGUUCUACAGUCCGACGAUCGUGACACUUACAUAUGGUUCUUCUCGCCCUUCUAUUGAAAUUUAUCGACCACCUGCAAGUAGAAAUGCAGAUAGUGGUGUUCAUUUAAACAGGUUGCAAUUUCAACAGCAGCAGAAUAGUCAACAGAGGAUUGAGCAUCA
B2: chr17:42200006:42200107:-|3pUTR|ENSG00000173757|unk|FALSE|unique (ssRNA)
RNA: GGGAGUUCUACAGUCCGACGAUCAAGCUGCCGUUUGCCUUGGCUUGGUUUCAUACACUGAUUUAUUUUUCUAUGCCAGGCAGUAGAGUCUCUCUGCCUCUGAGGAGCAGGCUACCCGCAUCCCACUCAGCCCCUCCCUACCCCCAACAGAGGAUUGAGCAUCA
B3: ENSG00000087269:stop:overlap|stop_codon|ENSG00000087269|stop_codon|NA|stop_codon (ssRNA)
RNA: GGGAGUUCUACAGUCCGACGAUCGGCUGGCUGGUCUCGAAUUCCCGACCUCAGGUAAUCCACCUGCCUUGGCCCCCCAAUUAUAGGUGUGAGCCACAGCACCCAGCCAAAAAAGUAAUUUUUUUUAGAGUAAUAAUGCUAUAACAACAGAGGAUUGAGCAUCA
B4: chr5:41382290:41382405:-|CDS|ENSG00000182836|unk|total|mutant (ssRNA)
RNA: GGGAGUUCUACAGUCCGACGAUCGGCCAAAAAGCUCAUGCGGAAAUGGUCCGCCACUCAGACAAUGAAUUUUACUGGCCAGCCCGGAGCUGGAAUUCGUUAUUUUGAUCUUCGAAUUUCCACCAAGCCCAGAGACCCCGACAACAACAGAGGAUUGAGCAUCA
B5: chr1:71064632:71064733:-|3pUTR|ENSG00000132485|msi1|total|mutant (ssRNA)
RNA: GGGAGUUCUACAGUCCGACGAUCGCUAAGACAGGAUUACCCCGGCUUGCCUGAACUUUGGGCAUGGAAGAAAGACUGGAAACCCGUUGGAAACAACAUACUUAUGGAAAAGAAAGUCAGCCUUUUUAUGCUGUUAACAGAUGUCAACAGAGGAUUGAGCAUCA
B6: chr1:183142599:183142700:+|CDS|ENSG00000135862|msi1|FALSE|unique (ssRNA)
RNA: GGGAGUUCUACAGUCCGACGAUCAACGAGAUUGAAGGCACCCUAAACAAAGCCAAAGAUGAAAUGAAGGUCAGCGAUCUUGAUAGGAAAGUGUCUGACCUGGAGAAUGAAGCCAAGAAGCAGGAGGCUGCCAUCAUGGACUAUCAACAGAGGAUUGAGCAUCA
B7: chr1:23091194:23091296:-|CDS|ENSG00000169641|unk|FALSE|unique (ssRNA)
RNA: GGGAGUUCUACAGUCCGACGAUCCUCCAGAAGGACCCAAAGUAGCCUCACUGUGUCAGAGGUGCUUACCCGUCGGAAUCGGGUAGGAGACACCAUCACUGUCGCAGCCUGGAACCACUCAGCAAGCAUGGUGAGUUCCAGCCUCAACAGAGGAUUGAGCAUCA
B8: ENSG00000160209:stop:overlap|stop_codon|ENSG00000160209|stop_codon|NA|stop_codon (ssRNA)
RNA: GGGAGUUCUACAGUCCGACGAUCCCUUGACCUCCUGGGCUGAAGCAAUCUUUCUGCCUCCACCUCCCGAGUGGCUGGGACUAUAGUUGUGCACCAGCACGCCCACCUCCUGCCCAGGGUUGUUACUGGGGUGGUCACGUGGGCCAACAGAGGAUUGAGCAUCA
B9: chr1:212100457:212100572:+|CDS|ENSG00000143476|unk|FALSE|unique (ssRNA)
RNA: GGGAGUUCUACAGUCCGACGAUCAGAAGAGGCUCUGUCUCCUCCGUCUCUCCCAAGCCACCUUCAUCUUUCAAGAUGUCGAUUAGAAACUGGGUGACCCGAACACCUUCCUCAUCACCACCCAUCACUCCACCUGCUUCGGAGCAACAGAGGAUUGAGCAUCA
B10: chr20:63196482:63196583:-|3pUTR|ENSG00000149658|msi1|total|mutant (ssRNA)
RNA: GGGAGUUCUACAGUCCGACGAUCUGAUUUUUGCCCAGAUGGAUCUGCAUUUAUUUGUACUUUUUCUAUGUAUUAUAAUCCUGCCGAAGUCACUAAUAAAGGAGUAUUUUUUUUGUCAGCUUAUCAAUCAGACUGAUCUAAUGUCAACAGAGGAUUGAGCAUCA
B11: chr16:55506527:55506628:+|3pUTR|ENSG00000087245|msi1|FALSE|unique (ssRNA)
RNA: GGGAGUUCUACAGUCCGACGAUCUAUCAGUUUUAAUGCUACUACUAACAAUGAACAGUAACAAUAAUAUCCCCCUCAAUUAAUAGAGUGCUUUCUAUGUGCAAGGCACUUUUCACGUGUCACCUAUUUUAACCUUUCCAACCACAACAGAGGAUUGAGCAUCA
B12: ENSG00000107863:be:win_4351|CDS|ENSG00000107863|bound_else_gene|NA|bound_elsewhere_windowed (ssRNA)
RNA: GGGAGUUCUACAGUCCGACGAUCCACAAUGAUACUAAAGAGGAGUCCAAAAAAGAAAGUGAGACACUGGGCAGAAAACAGAAGAUCAUCAUUGCCAAAGAAAACAGCACUAGGAAAGACCCCAGCACGACAAAAGAUGAAAAGCAACAGAGGAUUGAGCAUCA
B13: chr13:42886387:42888493:-|three_prime_utr|ENSG00000133106|control|control|control (ssRNA)
RNA: GGGAGUUCUACAGUCCGACGAUCCAUAUUUAAUCUCUACUGCCAGGGAAAUGCUACAUUAUUUUUCUAAUUGGAAGUAUAAUUAGAGUGAUGUUGGUAGGGUAGAAAAAGAGGGAGUCACUUGAUGCUUUCAGGUUAAUCAGACAACAGAGGAUUGAGCAUCA
B14: chr4:143221337:143221438:+|3pUTR|ENSG00000170185|unk|FALSE|unique (ssRNA)
RNA: GGGAGUUCUACAGUCCGACGAUCUUGAAAGGUAAUAGAUUUUCCAGAAGUAAAAUCUGAUGGUUCUAAAUCAAUCAAUGUGAUAGUUCAUUUUUAACUCUUAGAAGAAUUCAGAGGAAAUUAACCCAGCUAAGUAAAAAAUCUCAACAGAGGAUUGAGCAUCA
B15: chr1:46316673:46316776:+|3pUTR|ENSG00000173660|unk|FALSE|unique (ssRNA)
RNA: GGGAGUUCUACAGUCCGACGAUCUGUUUCUUAUUUGUGUAACUGUAAGUUCACAUGAACCUCAUGGGUUUGGCUUAGGCUGGUAGCUUCUAUGUAAUUCGCAAUGAUUCCAUCUAAAUAAAAGUUCUAUGAUCUGCAAACCUGCAACAGAGGAUUGAGCAUCA
B16: chrX:53645320:53645442:-|CDS|ENSG00000086758|unk|FALSE|unique (ssRNA)
RNA: GGGAGUUCUACAGUCCGACGAUCUUAUUGGCUUCCUCUGAUAUGCAAGUGGUGCUGGCAGUCCUCAAUCUCCUAUAUGUAUUUAGCAAAAGAUCAAACUACAUCACUCGUCUGGGAUCUGACAAGAGGACCCCGCUGCUAACUCAACAGAGGAUUGAGCAUCA
B17: chrX:101412715:101412817:+|CDS|ENSG00000126945|unk|total|mutant (ssRNA)
RNA: GGGAGUUCUACAGUCCGACGAUCGGGUAUGGAGGCUAUGAUGACUAUGGUGGCUAUAAUGAUGGAUAUGGCUUUGGGUCUGACCGAUUUGGAAGAGACCUCAAUUACUGUUUUUCAGGAAUGUCUGAUCACCGAUACGGAGAUCAACAGAGGAUUGAGCAUCA
B18: chr7:100033925:100034026:+|CDS|ENSG00000106261|msi1|total|mutant (ssRNA)
RNA: GGGAGUUCUACAGUCCGACGAUCCAGAGCUCGGACCUCACCAAGCAUCAGAGAAUUCACACGGGGGAGAAACCCUAUGAAUGCCGUGAAUGUGGAAAAGCUUUCAACCGAAACUCAUACCUGAUUUUGCAUCGGAGAAUUCACCAACAGAGGAUUGAGCAUCA
B19: chr12:123761472:123761573:+|3pUTR|ENSG00000185344|unk|total|mutant (ssRNA)
RNA: GGGAGUUCUACAGUCCGACGAUCAAUAAGGCAGUUUGAACGAACAGUCUUCCCACAGUCAGGCCAUUUUUGCUGAUUUGGUUCCGAAUUUUCAGAAAUACUCCGUACACUCCACCUGUUCUUUGAUGGGAAUAUCUAAGAAGGCAACAGAGGAUUGAGCAUCA
B20: chr20:2117184:2117286:+|CDS|ENSG00000125834|unk|FALSE|unique (ssRNA)
RNA: GGGAGUUCUACAGUCCGACGAUCGCUCCUGGGGACCUACAUUAAACAGGGGACUGAGAUCGUCCCUGUUGGUGAGGCGCUGCUAGAAAACCCAAAGAUGGAGUUGCACAUCCCCCAAAAACGCAGGACUUCCAUGUCUGAGGGCAACAGAGGAUUGAGCAUCA
B21: chr6:106663037:106663138:+|CDS|ENSG00000130348|msi1|FALSE|unique (ssRNA)
RNA: GGGAGUUCUACAGUCCGACGAUCAGCACAGAAAGUGAGACGCCUCAUUGCUAAUGACUUUGUAAAUGCUUUUAACUCUGGAGUAGAUGUCUUGCUAACUCCCACCACCUUGAGUGAGGCAGUACCAUACUUGGAGUUCAUCAACAACAGAGGAUUGAGCAUCA
B22: ENSG00000070961:be:win_1|CDS|ENSG00000070961|bound_else_gene|NA|bound_elsewhere_windowed (ssRNA)
RNA: GGGAGUUCUACAGUCCGACGAUCAUGGGCGACAUGGCAAACAACUCAGUUGCUUACAGUGGUGUGAAAAACUCUUUGAAGGAAGCUAAUCAUGAUGGAGACUUUGGAAUUACGCUCGCAGAGCUGCGGGCUCUCAUGGAGCUCCAACAGAGGAUUGAGCAUCA

The binders below were run against T1, UNK ZnF1-6 (called full-length) (assay: nsRBNS (natural sequence RNA bind-n-seq); RBNS binding buffer (assumed for nsRBNS): 25 mM Tris pH 7.5, 150 mM KCl, 3 mM MgCl2, 0.01% Triton X-100, 500 ug/ml BSA, 20 U/ml SUPERase-In, 4 C; UNK is unkempt and MSI1 is Musashi-1; names of the RNAs are library labels; protein concentration not given here; high values mean tight binding).

Binder	binding signal [enrichment R]
B1	0.593
B2	0.936
B3	0.968
B4	0.445
B5	0.548
B6	0.678
B7	0.389
B8	0.427
B9	0.772
B10	0.665
B11	0.763
B12	0.687
B13	0.481
B14	0.783
B15	0.574
B16	0.899
B17	0.671
B18	0.595
B19	0.271
B20	1.08
B21	0.484
B22	0.508
